From PubChem BioAssay
AmpC detergent = inhibitors of E. coli AmpC beta-lactamase with detergent | Potency, µM (top dose mostly 114 µM), without a hit: at the highest dose activity change, negative = inhibition, hits mostly inhibitors | actives 0.041% (n = 370,000) | AmpC hydrolysis of nitrocefin, absorbance 480 nm, 0.01% Triton | AID 485294 | P00811;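 further: 0% = no-compound wells and -100% = no-enzyme wells; nearly all actives have a fitted effect of over 25% in size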
Target sequence (P00811 whole entry, looked up): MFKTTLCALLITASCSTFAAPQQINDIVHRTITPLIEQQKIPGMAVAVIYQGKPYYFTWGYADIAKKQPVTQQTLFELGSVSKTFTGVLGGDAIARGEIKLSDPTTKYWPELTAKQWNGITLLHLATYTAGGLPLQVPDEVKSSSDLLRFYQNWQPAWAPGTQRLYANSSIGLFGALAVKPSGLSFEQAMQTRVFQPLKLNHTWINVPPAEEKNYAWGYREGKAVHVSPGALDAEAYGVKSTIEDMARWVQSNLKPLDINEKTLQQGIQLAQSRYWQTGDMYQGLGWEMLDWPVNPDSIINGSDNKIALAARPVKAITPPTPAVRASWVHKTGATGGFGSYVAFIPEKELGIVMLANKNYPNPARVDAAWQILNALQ
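AmpC (5.3 nM in the dispensed reagent) in 20 mM phosphate pH 7.0 with 0.01% (detergent screen) or 0.0001% Triton X-100 was preincubated with compounds for 15 min at room temperature. Nitrocefin was then added from an 800 uM solution, and hydrolysis was followed at 480 nm.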
Sm TGR inh = inhibitors of Schistosoma mansoni thioredoxin glutathione reductase; Q962Y6; purified TGR, DTNB reduction, TNB absorbance 405 nm; Potency, µM (top dose mostly 114 µM), for the others: at the top dose activity change, negative = inhibition, most hits filed as inhibitors; actives 3% (n = 360,000); further: nearly all actives have a fitted effect of over 60% in size
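First, TGR (20 nM dispensed) and NADPH were mixed with compound. Second, a 15 min room-temperature incubation followed. Third, further NADPH and then DTNB were added to start the reaction. Finally, TNB absorbance was monitored kinetically.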
AMA1 RON2 block = disrupts binding of P. falciparum AMA1 to RON2; actives 0.2% (n = 360,000); Potency, µM (series often up to 58.2 µM), without a hit: top-dose activity change, negative = inhibition, actives largely listed as inhibitors; AlphaScreen AMA1-biotinylated RON2 peptide binding;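 further: 0% = vehicle wells and -100% = peptide control; nearly all actives have a fitted effect of over 45% in size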
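AMA1 (3D7) with his tag at 25 nM final met compounds first, then biotinylated RON2 peptide at 25 nM; detection used donor plus acceptor beads, 10 µg/mL apiece, read by AlphaScreen after 30 min at room temperature.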
RE007 growth inh = less growth of the S. pombe RE007 Vpr strain. S. pombe RE007 Vpr strain, BacTiter-Glo ATP luminescence, 24 h. Potency, µM (series often up to 92.2 µM), inactives show at the top dose activity change, negative = less growth, usual class: inhibitors. actives 0.21% (n = 360,000). AID 651644; active means well fitted falling curve with a large enough effect; inconclusive means small, poorly fitted or top-dose-only effect; inactive means no such curve, though single readings can be large or run the other way; further: nearly all actives have a fitted effect of over 50% in size
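Fission yeast RE007 carrying one integrated HIV-1 vpr copy, seeded at OD 0.01 in PMG+AL medium with 23 nL pinned compound. Grown 24 h at 30 degrees; viability read by BacTiter-Glo luminescence after 5 min.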
AmpC inh no detg = AmpC beta-lactamase inhibition without detergent. P00811. AmpC nitrocefin hydrolysis, absorbance 480 nm, 0.0001% Triton. Potency, µM (doses to about 57.1 µM), without a hit: at the highest dose activity change, negative = inhibition, usual class: inhibitors. actives 0.52% (n = 330,000). AID 485341;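 further: plate controls were no compound for no effect and no enzyme for full effect; nearly all actives have a fitted effect of over 20% in size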
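AmpC (5.3 nM in the dispensed reagent) in 20 mM phosphate pH 7.0 with 0.01% (detergent screen) or 0.0001% Triton X-100 was preincubated with compounds for 15 min at room temperature. Nitrocefin was then added from an 800 uM solution, and hydrolysis was followed at 480 nm.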
* = called active by the depositor; ? = inconclusive; / = no result given; ! = not active in a repeat; [ ] = dose if it differs, or a comment. In the library only some 3.2% were active in any assay of this set; here they are far more common. Unless noted, the call rests on the fitted dose curve; in most records, active means well fitted curve in the direction sought with a large enough effect; inconclusive means small, poorly fitted or top-dose-only effect, or another doubt; inactive means no such curve, though single readings can be large; an effect the other way counts as inactive or inconclusive. Unless noted, on the % scale 0 is the no-effect control and ±100 the full control effect; potency means the concentration at half of the fitted maximal effect.

SMILES	AmpC detergent	Sm TGR inh	AMA1 RON2 block	RE007 growth inh	AmpC inh no detg
COc1cccc(/C=C/c2[nH]c(=O)[nH]c(=O)c2[N+](=O)[O-])c1O	0%	35µM*	-12%	-20%	-6%
COc1ccc2sc(C)[n+](C)c2c1	?	4%	-15%	3%	9%
COc1ccccc1N1CCN(C(=O)C2CCN(S(=O)(=O)c3cnc[nH]3)CC2)CC1	-1%	1%	/	/	/
Cc1cccc(-n2c3nc(=O)n(C)c(=O)c-3cc3c(C)nn(-c4ccccc4)c32)c1C	5%	-11%	/	/	/
CCOC(=O)C1CCN(C2CC(=O)N(c3ccc(OCC)cc3)C2=O)CC1 (stereo unspecified)	-6%	50µM*	-12%	18µM*	13%
COc1cccc(N2CCN(C3=NS(=O)(=O)C(c4ccc(C)cc4)=C3C)CC2)c1	-5%	-1%	/	/	/
O=c1c2ccccc2nc(COc2ccccc2)n1/N=C/c1ccc(O)c(O)c1	9%	-6%	35%	2%	3.5µM*
CCN1C(=O)[C@H]2[C@@H](c3ccc(-c4ccc(F)cc4)c(OC)c3)N[C@@](C)(C(=O)OC)[C@H]2C1=O	-6%	16µM*	-1%	-25%	161%
Cc1nc(C)c(-c2ccc(SCC(=O)Nc3ccccc3F)nn2)s1	2%	-3%	/	/	/
COc1ccc(C2CC(c3cccc(Cl)c3)n3nc(N)nc3N2)cc1 (stereo unspecified)	?	-1%	30%	-4%	0.89µM*
CC/C(=N\Nc1ccccc1[N+](=O)[O-])c1ccc(O)cc1	-2%	12%	16µM*	-7%	-44%
COc1cccc(CNC(=O)N2CCC(CN3CCC(C)CC3)CC2)c1	9%	9%	/	/	/
Cc1ccc(S(=O)(=O)Cn2nnnc2CN(Cc2ccco2)Cc2cccs2)cc1	-1%	45µM*	-10%	-15%	-9%
CC(C)(C)C(=O)C(Cl)C(=O)Nc1ccccc1 (stereo unspecified)	?	22µM*	5%	-42%	-13%
Cc1ccc(Nc2c(-c3ccco3)nc3ccc(C)cn23)cc1	23%	-3%	/	/	/
O=C(NCC(c1ccco1)N1CCc2ccccc21)C(=O)Nc1ccccc1F (stereo unspecified)	-22%	4%	?	7%	-25%
O=C(C1=C[C@H](c2ccc(Br)cc2)C[C@H](OCCCCO)O1)N1CCN(Cc2ccccc2)CC1	-4%	35µM*	27%	1%	166%
C=CCc1cc(/C=C/c2nc(O)c([N+](=O)[O-])c(=O)[nH]2)cc(OC)c1O	-5%	45µM*	-16%	-7%	0%
Cc1ccc(-n2c(O)c(C=NCc3ccco3)c(=O)[nH]c2=S)cc1C	9%	10µM*	6%	2%	-34%
Cc1c(NC(=S)NC(=O)c2sc3ccccc3c2Cl)cccc1C(=O)O	-1%	3.2µM*	8%	5%	-6%
CCOC(=O)C1CCN(C(=O)CSCc2nc(-c3ccc(OCC)cc3)oc2C)CC1	-2%	-17%	-3%	7%	176%
COc1cccc(CCNC(=O)c2c(O)nc3c(C)cccn3c2=O)c1	17%	7%	/	/	/
COc1ccccc1OCC(=O)O	-11%	5%	-6%	-4%	-13%
O=C1c2ccccc2-c2onc3ccc(Oc4ccccc4)c1c23	2%	6.3µM*	?	?	-12%
COc1ccc(-n2nc3c(c2NC(=O)c2ccc(Br)o2)CS(=O)(=O)C3)cc1	-13%	35µM*	8%	12%	-28%
SMILES	AmpC detergent	Sm TGR inh	AMA1 RON2 block	RE007 growth inh	AmpC inh no detg
O=[N+]([O-])c1ccc2c(c1)nc1n2CCN(C2CCCCC2)C1	-1%	35µM*	0%	3%	-41%
CN(CC#CC(O)(c1ccccc1)c1ccccc1)C(C)(C)C	-6%	0%	-2%	-4%	13%
Cc1nnc(N2CCN(C(=O)Nc3cccc(C(F)(F)F)c3)CC2)c2nn(-c3ccccc3)c(C)c12	-4%	-1%	/	/	/
CCN(CC)CCCN(Cc1cc2cc3c(cc2[nH]c1=O)OCO3)C(=O)Nc1ccccc1OC	-1%	-3%	-10%	-19%	0.4µM*
O=C(NC(=S)Nc1ccc2c(c1)OCCO2)c1ccccc1	-4%	8.9µM*	6%	-4%	-27%
Cc1cc(Nc2c(C)n(C)n(-c3ccccc3)c2=O)n2c(nc3ccccc32)c1C#N	0%	22µM*	0%	-4%	-7%
CCCCN(CCCC)C(=O)c1cc2c(=O)n3ccccc3nc2s1	24%	-5%	/	/	/
CCCCN(C)C(=O)c1ccc(CS(=O)(=O)c2ccccc2C)o1	0%	25µM*	-2%	-18%	1%
COc1cc2cc(CCCOC(=O)c3ccc(C(F)(F)F)cc3)oc(=O)c2cc1OC	2%	-32%	4%	-7%	131%
CN(C)C(=O)c1ccc(S(=O)(=O)NCc2ccccc2Cl)s1	13%	4%	/	/	/
O=C(CCl)Nc1cc(-c2ccccc2)nn1-c1ccccc1	5%	13µM*	0%	-9%	-19%
O=C1C=C(O)c2c(O)cccc2C1=O	-2%	50µM*	/	/	-43%
CCN(CC)CCN=Cc1c(O)n(Cc2ccco2)c(=O)[nH]c1=O	-5%	-24%	53%	9%	-18%
CN(Cc1ccccc1)C(=O)c1ncn(Cc2ccccc2)c1C(=O)N(C)Cc1ccccc1	-3%	-12%	4%	-22%	118%
COc1ccccc1CNC(=O)CN1C(=O)CSc2c1c(C)nn2-c1ccccc1	-6%	2%	/	/	/
COc1ccc(S(=O)(=O)Cc2ccc(C(=O)NCc3cccnc3)o2)cc1	-10%	35µM*	0%	-1%	-4%
Cc1ccc(/C=C/C(=O)Nc2cccnc2)o1	-12%	8.9µM*	-2%	-3%	-25%
COc1ccc(N2C(=O)CC(NC3CC3)C2=O)cc1 (stereo unspecified)	-17%	-21%	17%	-17%	-8%
Cc1ccc(NC(=O)N2CCN(c3nnc(C)c4c(C)n(-c5ccccc5)nc34)CC2)cc1Cl	20%	-7%	/	/	/
COCCNC(=S)Nc1ccc([N+](=O)[O-])cc1C	-8%	?	-12%	-6%	-9%
COC(=O)C(CC(=O)c1ccc(C)cc1)n1cccn1 (stereo unspecified)	-5%	?	2%	-12%	-3%
CCOC(=O)c1cc2c(=O)n3ccccc3nc2n(CC2CCCO2)c1=NC(=O)c1ccccc1C (stereo unspecified)	-5%	-9%	/	/	/
N/C(=N\c1nc2ccccc2o1)NC(=O)/C=C/c1ccccc1	-4%	5%	95%	4%	5µM*
O=C(NCc1ccccn1)c1nn(-c2ccccc2F)nc1CO	26%	0%	/	/	/
CC1CCc2c(sc3nnn(CC(=O)Nc4c(C(C)C)cccc4C(C)C)c(=O)c23)C1 (stereo unspecified)	22%	-2%	/	/	/
COc1ccccc1CNC(=O)C(Cc1ccccc1)NS(=O)(=O)c1ccc2c(c1)CCN2C(C)=O (stereo unspecified)	2%	1%	/	/	/
